# In the library only some 2.9% were active in any assay of this set; here they are far more common.
# Nrf2 activator: activates Nrf2 signaling. AREc32 ARE-luciferase reporter (MCF7-derived line), luminescence, 24 h. Potency, µM (series often up to 46.1 µM), inactives show at the top dose activation, most hits filed as activators. actives 0.31% (n = 410,000). AID 624171; further: % of control where 0% means no effect; nearly all actives have a fitted effect of over 65% in size
#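 Nrf2 activation is followed as ARE-luciferase induction in the AREc32 line after one day of compound treatment; luminescence is read with Steady-Glo.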
# ATXN2 expr inh: ATXN2 expression inhibition. HEK-293 ATXN2-luciferase reporter, luminescence, 24 h. Potency, µM (top dose mostly 57 µM), for inactives: at the highest dose activity change, negative = inhibition, most hits filed as inhibitors. actives 0.72% (n = 360,000); further: on the % scale 0 is the no-effect control and ±100 the full control effect; nearly all actives have a fitted effect of over 55% in size
#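 ATXN2-luciferase reporter cells (luciferase flanked by upstream and downstream ATXN2 gene portions) were treated 24 h at 37 °C with compounds at up to 57 uM. SteadyGlo luminescence gave expression; GF-AFC fluorescence gave viability.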
# A549 viability: counter-screen for Nrf2 inhibitors: cytotoxicity in A549 cells; actives 0.16% (n = 390,000); Potency, µM (series often up to 46 µM), inactives show at the top dose activity change, negative = cytotoxicity, usual class: inhibitors; A549 ARE-Fluc cells, CellTiter-Fluor viability, 18-24 h; further: on the % scale 0 is the no-effect control and ±100 the full control effect
#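 A549 ARE_Fluc cells in 5% FBS OPTI-MEM were exposed to compounds in concentration-response for 18-24 h at 37 deg C. Viability was read by CellTiter-Fluor fluorescence (Ex 405/Em 525) after 30 min, before the luciferase read.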
# Nrf2 block: blocks Nrf2 signaling | A549 ARE-Fluc reporter, luciferase luminescence, 18-24 h | AID 504444 | Potency, µM (top dose mostly 46 µM), for the others: at the highest dose activity change, negative = inhibition, usual class: inhibitors | actives 2.1% (n = 360,000); further: on the % scale 0 is the no-effect control and ±100 the full control effect; nearly all actives have a fitted effect of over 60% in size
#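 A549 ARE_Fluc cells (5000/well, 5% FBS OPTI-MEM) pre-incubated 2 h, then treated with compounds 18-24 h at 37C/5% CO2 in concentration-response. CellTiter-Fluor viability read first; BugLite luciferase luminescence after 15 min at room temperature gives Nrf2 activity.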
# S2 tox: viability counter-screen for ATXN expression inhibitors; Potency, µM (doses to about 56.7 µM), hits mostly cytotoxic; AID 651635; S2 cells (HEK-293 line with an ATXN2-luciferase reporter) viability, CellTiter-Fluor protease fluorescence, 24 h; actives 0.49% (n = 400,000); further: nearly all actives have a fitted effect of over 40% in size
# The depositor's hits bear a star; i = inactive; ? = inconclusive; · = not tested or not shown. The call rests on the fitted dose curve; in most records, active means well fitted curve in the direction sought with a large enough effect; inconclusive means small, poorly fitted or top-dose-only effect, or another doubt; inactive means no such curve, though single readings can be large; an effect the other way counts as inactive or inconclusive. Potency means the concentration at half of the fitted maximal effect.
SMILES,Nrf2 activator,ATXN2 expr inh,A549 viability,Nrf2 block,S2 tox
O=S1(=O)C=C(SCc2cccc(Cl)c2)Nc2ccccc21,-1%,-2%,0%,21µM*,i
O=C(CNC(=O)c1ccccc1)OCC(=O)c1ccccc1,·,·,13%,-5%,·
Nc1nc(Nc2ccc(S(N)(=O)=O)cc2)nn1C(=O)c1c(F)cccc1F,·,12µM*,·,·,·
Fc1cccc(/C=N/Nc2ccccn2)c1,7.1µM*,29%,1%,?,i
O=C(NC(=S)Nc1cccc2cccnc12)c1ccccc1,4.5µM*,0%,-2%,?,i
COc1cc(/C=C2\SC(=S)N(C(Cc3ccccc3)C(=O)O)C2=O)ccc1O (stereo unspecified),1%,·,?,3%,13µM*
COc1ccc(NC(=O)CN(C)S(=O)(=O)c2ccc3[nH]c4c(c3c2)CCCC4)cc1Cl,5%,?,-3%,?,?
Cc1ccc(-c2csc(N3CCN(CCCn4c(-c5ccncc5)nc5ccccc54)CC3)n2)cc1,0%,22µM*,-7%,?,·
CC(=O)/C(=C/c1ccccc1)C(=O)Nc1ccccc1C,?,·,12%,-10%,?
Cc1[nH]c2ccccc2c1C1(O)C(=O)N(Cc2ccccc2)c2ccc(Br)cc21 (stereo unspecified),-1%,?,-12%,?,i
O=C(/C=C/c1ccc(Br)cc1)c1ccc(NC2=NCCCS2)cc1,-3%,?,?,?,32µM*
COc1ncccc1C(=O)N1CCOc2ccc(C(O)C(c3ccccc3)c3ccccc3)cc2C1 (stereo unspecified),·,·,·,·,i
CC(C)(C)c1ccc(OCC(O)CSc2ncn[nH]2)cc1 (stereo unspecified),-1%,-2%,0%,15µM*,i
Oc1ccc(C[C@H]2CN([C@@H](Cc3cccc(O)c3)CN3CCC[C@@H]3CN3C(=S)NC[C@@H]3Cc3ccccc3)C(=S)N2CC2CCCCC2)cc1,-3%,16µM*,·,·,13µM*
Cc1cccc2nc(CNC(=O)CN3Cc4cc(Cl)ccc4OC(C)C3)cn12 (stereo unspecified),·,·,·,·,i
Cc1cc(C)c(NC(=O)Cn2c(=O)oc3cc(S(=O)(=O)N4CCCCCC4)ccc32)c(C)c1,0%,·,0%,?,·
O=C(Nc1ccc(F)cc1F)N1CCN(c2ccc(Cl)c(Cl)c2)CC1,1%,20µM*,?,?,?
COc1ccc(C)cc1NC(=O)C(C)N(c1ccc(C)cc1)S(C)(=O)=O (stereo unspecified),1%,1%,12%,·,i
Cc1cnc(-n2ncc(C(=O)NCc3ccncc3)c2C2CC2)nc1-c1cccs1,·,·,·,·,i
COc1cccc(NS(=O)(=O)c2ccc3[nH]cc(C(=O)NCCC(C)C)c(=O)c3c2)c1,3%,-14%,-15%,16µM*,i
COc1ccc(C)cc1NC(=O)c1cc(S(=O)(=O)N2CCc3ccccc3C2)ccc1F,0%,-10%,17%,·,i
CC(C)(C)NC(=O)C(c1ccc(-c2ccccc2)cc1)N(C[C@H]1CC[C@@H]([C@@H]2CC[C@H](CO)O2)O1)C(=O)c1cccc(Cl)c1 (stereo partly specified),0%,?,?,23µM*,·
Cc1ccc(-n2ncc(C(=O)NCCCN3CCN(c4cccc(Cl)c4)CC3)c2-n2cccc2)cc1,-1%,·,9%,15%,·
CSCC[C@H](NC(=O)c1cccc(S(=O)(=O)N2CCCCCC2)c1)c1nc2ccccc2[nH]1,0%,-35%,?,18µM*,?
CN(C(=O)c1oc(=O)c2ccccc2c1-c1ccccc1)c1cccc(Cl)c1,5%,·,-16%,?,·
NC(Cc1ccc(C(F)(F)F)cc1)c1csc(Nc2ccc(C(=O)c3ccccc3)cc2)n1 (stereo unspecified),-7%,32µM*,·,·,i
COc1ccccc1C(NC(=O)C1CCN(CCOc2ccc(Cl)cc2Cl)CC1)c1ccccn1 (stereo unspecified),19%,32µM*,·,·,20µM*
